Laboratory results from the supplement of paper PMC6555819.

Experiments:
Assay in all cases: PBM binding z-score (relative to random genomic background probes); higher = stronger binding; sequences stand for … in GC…GCGATTGACAGCGTAGAATGAAGG
[1] = test system: PPARg:RXRa DBDmut IVT, anti-RXR (DBD mutation: RXRa K156A/R161A, NR concentration 270 nM, RXRa partner concentration 90 nM)
Method in brief: (§1)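 Scanned fluorescence from custom Agilent 4×180K protein-binding microarrays was regression-normalized. Binding z-scores use random background probes as reference. Ligand-free nuclear receptor dimers were incubated on the arrays for 1 h and detected with antibodies against each partner (one per run).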

[2] = test system: PPARg:RXRa IVT, anti-PPARg (NR concentration 270 nM, RXRa partner concentration 90 nM)
Method in brief: as §1

[3] = test system: PPARg DBDmut:RXRa IVT, anti-PPARg (DBD mutation: PPARg1 K132A/R137A, NR concentration 270 nM, RXRa partner concentration 90 nM)
Method in brief: as §1

[4] = test system: PPARg DBDmut IVT, anti-PPARg (DBD mutation: PPARg1 K132A/R137A, NR concentration 270 nM)
Method in brief: as §1

[5] = test system: PPARg homodimer (NR concentration 180 nM)
Method in brief: as §1

[6] = test system: PXR:RXRa (NR concentration 270 nM, RXRa partner concentration 90 nM)
Method in brief: as §1

[7] = test system: PXR homodimer (NR concentration 270 nM)
Method in brief: as §1

[8] = test system: RARa:RXR (NR concentration 270 nM, RXRa partner concentration 90 nM)
Method in brief: as §1

[9] = test system: RARa homodimer (NR concentration 270 nM)
Method in brief: as §1

[10] = test system: RARb:RXRa (NR concentration 270 nM, RXRa partner concentration 90 nM)
Method in brief: as §1

[11] = test system: RARb homodimer (NR concentration 270 nM)
Method in brief: as §1

[12] = test system: RARg:RXRa (NR concentration 270 nM, RXRa partner concentration 90 nM)
Method in brief: as §1

[13] = test system: RARg homodimer (NR concentration 270 nM)
Method in brief: as §1

[14] = test system: RXRa DBDmut IVT, anti-RXR (DBD mutation: RXRa K156A/R161A, NR concentration 90 nM)
Method in brief: as §1

[15] = test system: RXRa homodimer (NR concentration 180 nM)
Method in brief: as §1

[16] = test system: THRa:RXRa (NR concentration 90 nM, RXRa partner concentration 90 nM)
Method in brief: as §1

[17] = test system: THRa homodimer (NR concentration 90 nM)
Method in brief: as §1

[18] = test system: VDR homodimer (NR concentration 270 nM)
Method in brief: as §1

Row | Sequence | PBM binding z-score [1] | PBM binding z-score [2] | PBM binding z-score [3] | PBM binding z-score [4] | PBM binding z-score [5] | PBM binding z-score [6] | PBM binding z-score [7] | PBM binding z-score [8] | PBM binding z-score [9] | PBM binding z-score [10] | PBM binding z-score [11] | PBM binding z-score [12] | PBM binding z-score [13] | PBM binding z-score [14] | PBM binding z-score [15] | PBM binding z-score [16] | PBM binding z-score [17] | PBM binding z-score [18]
1 | CGTCCAATGTCAAGGTCAGTGAAAGAGACTCGAA | 0.498 | 1.27 | 0.404 | -0.348 | 2.25 | 2.17 | 0.697 | 2.26 | 0.775 | 3.69 | 3.45 | 3.38 | 4.06 | 1.1 | 2.22 | 2.91 | 2.18 | 1.57
2 | CCTAGTAGGTCAAGGTCACACACGCTATAGGTAC | 8.26 | 7.96 | 1.56 | 0.61 | 3.98 | 4.96 | 1.81 | 5.14 | 2.09 | 5.1 | 5.28 | 6.17 | 7.17 | 2.82 | 6.23 | 4.3 | 4.17 | 3.86
3 | GCATATAGGTAATACAAGGTGAAAGGCCGATTGT | 3.82 | 3.44 | 0.554 | 0.825 | 0.878 | 0.592 | 0.222 | 1.66 | 0.91 | 0.547 | 1.08 | 0.593 | 0.747 | 0.113 | 0.895 | 4.07 | 0.753 | 0.114
4 | GTACCAAGGTGAATAGGTCCTTGATGAGTAGGCG | 1.68 | 1.9 | -0.22 | -0.0495 | 0.461 | -0.118 | -0.138 | 0.337 | 0.144 | 1.23 | 0.586 | 0.974 | 0.683 | -0.522 | 0.785 | 1.23 | 0.287 | -0.46
5 | CTCGAAAGGTCGTGCTCAGGTGAGTTTACCAAAC | 0.999 | 1.89 | 0.777 | 0.0952 | 3.04 | 3.93 | 1.33 | 4.47 | 0.43 | 3.79 | 2.8 | 5.22 | 4.34 | 2.46 | 5.17 | 3.84 | 1.18 | 3.54
6 | GCGACTGGGGCAAAGGAGGTTACCATAAGGTTGG | 4.69 | 3.76 | -0.0461 | -0.579 | 1.05 | 1.54 | -0.167 | 1.41 | -0.0952 | 1.26 | 1.87 | 1.1 | 1.14 | -0.468 | 1.12 | 3.4 | 0.609 | 0.291
7 | CTCGAAAGGTTGGTTGAGGTGAGTATACGGATAA | -0.057 | 0.667 | -0.538 | -0.309 | 0.774 | 1.11 | 0.376 | 1.09 | 0.368 | 1.17 | 1.12 | 0.599 | 0.684 | 0.251 | 0.502 | 4.42 | 1.82 | 0.513
8 | CCTGCTAGGTCATGGTGAGCTAATCTACAGTATG | 4.15 | 3.71 | 1.17 | 0.341 | 0.897 | 1.14 | -0.321 | 2.29 | -0.0406 | 3.77 | 2.8 | 3.83 | 4.17 | 1.72 | 2.52 | 2.82 | 0.878 | -0.0752
9 | GCTTATGGGTCAAAGGTTATAGCATGAATAGAAT | 7.1 | 7.2 | 2.03 | 2.31 | 2.17 | 5.71 | 0.209 | 7.4 | 1.13 | 4.41 | 3.09 | 6.53 | 4.48 | 2.11 | 9.21 | 3.41 | -0.168 | 1.13
10 | ATATCAAGGTGATCGTGAGGTCGTTGATACTAAC | 1.67 | 2.27 | 1.01 | 1.33 | 0.347 | 3.24 | 1.18 | 2.03 | 0.406 | 1.69 | 1.5 | 2.42 | 1.24 | 0.829 | 1.61 | 3.46 | 2.27 | 2.79
11 | CGTCCAACGTCATAGGAGGTCAGTGAAGACAGAT | 0.0965 | 1.08 | 0.0644 | -0.0605 | 1.13 | 2.24 | 0.731 | 1.79 | 0.648 | 2.14 | 2.87 | 1.79 | 2.24 | 0.609 | 1.59 | 3.15 | 0.654 | 1.02
12 | CGAACTAGGTTATTGACAGGACAGTGAATAGTAA | 5.85 | 5.11 | 0.805 | 0.514 | 0.855 | 0.198 | 0.237 | 0.554 | 0.372 | 0.837 | 0.991 | 1.04 | 0.618 | 0.59 | 0.57 | 1.27 | -0.0792 | 0.278
13 | CGAACTAGGTCAGAACAGGACAATGAAGGATGAT | 6.72 | 7.28 | 2.05 | 0.683 | 0.602 | 1.23 | 0.343 | 0.703 | 0.399 | 2.98 | 2.03 | 2.55 | 3.32 | 0.605 | 1.37 | 3.62 | 0.458 | 0.155
14 | TCGAGTTGGTTACCAATGGGGCATTCAGCTTTCT | 0.424 | -0.405 | -1.9 | -0.375 | -1.66 | -0.425 | -0.63 | -0.69 | -1.31 | -0.219 | -0.231 | -0.62 | -0.85 | 0.662 | -0.558 | -0.69 | -1.23 | -0.117
15 | GCTGCTAGGTCAAGTGATGGTCAGCTAAAGCTCG | 4.64 | 4.05 | 0.0181 | -0.582 | 1.55 | 1.43 | -0.69 | 2.5 | -0.171 | 4.11 | 3.68 | 4.85 | 5.33 | 1.6 | 2.93 | 2.85 | 0.545 | -0.211
16 | TGTCAAAGTTCAAAGGTAACGTGAGTATCCACAC | 0.486 | 4.72 | 1.71 | 2.12 | 3.33 | 5.78 | 3.67 | 6.92 | 0.948 | 5.15 | 4.01 | 6.45 | 6.06 | 4.32 | 7.77 | 3.39 | -0.326 | 4.31
